Test results published in PubChem BioAssay.
Results filed as inconclusive are left out. Activity calls are given as the source filed them.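 The calls were made as follows, unless noted: active = viability at or below 10% of carrier control in both of two separate runs; inconclusive = viability at or below 10% in only one of the two runs; inactive = the rest.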

Legend:
[1] = Her2 expression decrease, cell viability multiplex – SKBR3 breast tumor cells, AlphaScreen, ATP viability, primary screen (AID 461;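 active = Her2 level under about 52% in both replicate screens, with viability over 70% of control, limit read from the data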;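 as to Her2 level: lower value means less Her2 protein in the cells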;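 as to viability: percent of carrier control wells set as 100% viability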); details: SKBR3 Her2 protein level, 18-24 h, measured here: SKBR3 viability, ATP luminescence, at 10 µM
[2] = biological target: Receptor tyrosine-protein kinase erbB-2 (Homo sapiens) (UniProt P04626); assay: as above; details: 18-24 h, at 10 µM, stronger effect = lower value
[3] = reduced viability of SK-BR-3 breast cancer cells – cell-based, 24 h, human, pilot screen (AID 572); details: SK-BR-3 viability, CellTiter-Glo luminescence, at 10 µM, stronger effect = lower value;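 also: compound exposure lasted between 18 and 24 h rather than exactly 24 h; 100% = carrier-treated control wells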
[4] = HUVEC growth inhibition – cell-based, human, primary screen (AID 575;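 active = viability at or below 30% in both replicate assays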;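 also: 100% = median of untreated cell wells with 0.1% DMSO on each plate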); details: HUVEC proliferation, CellTiter-Glo luminescence, 72 h; at 10 µM; stronger effect = lower value
[5] = H69AR cell proliferation blockers – human, duplicate replicates, primary screen (AID 580;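 active = viability at or under a set limit in both replicates, limit being median viability minus 3 SD, cut at about 48% in these data, passing the limit was not always enough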;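 also: 100% = mean luminescence of untreated wells and 0% = no signal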); details: H69AR lung tumor cells viability, ATP luminescence, 72 h; at 10 µM; stronger effect = lower value
[6] = MRP1 drug-resistance reversers in H69AR cells – cell-based, doxorubicin co-treatment, pilot screen (AID 601;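 active = viability loss from added drug above about 55%, and viability with drug at most 40%, in both replicates, limit read from the data, passing the limit was not always enough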); details: CellTiter-Glo, 72 h, at 10 µM; for differential viability (reversal): stronger effect = higher value
[7] = yeast transport mutant growth inhibition pilot in 384-well plates, post-Golgi transport modulator project (AID 636; in the data active = inhibition above about 31%); details: absorbance 615 nm, about 18 h, stronger effect = higher value
[8] = growth suppression of yeast trafficking mutant, preliminary HTS, modulators of trafficking downstream of Golgi apparatus project, 1536-format plate, OD 615 nm (AID 637; in the data active = inhibition above about 30%); details: yeast transport mutant growth, absorbance 615 nm, 18 h; stronger effect = higher value
[9] = S. cerevisiae growth inhibition in permissive medium (OD615), pilot counter-assay for S. cerevisiae lifespan shortening project, permissive growth control (AID 705;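 active = growth inhibition above 25% in both replicates, a cutoff set 3 SD above the mean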); details: OD615, 24 h, at 10 µM, stronger effect = higher value
[10] = S. cerevisiae growth inhibition in restrictive medium, OD615, pilot screen, restrictive growth control, yeast lifespan reduction project (AID 706;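 active = growth inhibition above a set limit, 3 SD over mean compound inhibition, in both replicates, cut at about 43% in these data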;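 also: modified DeaD lifespan yeast strain shifted to restrictive glucose medium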); details: OD615, 48 h, at 10 µM, stronger effect = higher value
[11] = doxorubicin toxicity protection in MRP-1 cells – H69AR cells, CellTiter-Glo, duplicate, MRP-1 activator project, pilot screen (AID 807;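 active = viability increase at or above a cutoff of the median across tested compounds plus 3 SD, cut at about 8.5% in these data, passing the limit was not always enough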;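 also: compound pretreatment 18-22 h then 72 h combined with doxorubicin; 0% = doxorubicin alone and 100% = vehicle without doxorubicin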); details: H69AR viability with doxorubicin, CellTiter-Glo luminescence; at 10 µM; stronger effect = higher value
[12] = viability of HCT116 without oncogenic beta-catenin – human colon tumor cells, pilot screen (AID 823;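 active = cell viability at or below a set limit in both duplicate runs, the limit being the all-compound median minus 4 SD, cut at about 23% in these data, passing the limit was not always enough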;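 also: 0% = wells killed by 20 µM Hyamine and 100% = untreated DMSO cell wells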); details: HCT116 beta-catenin knockout viability, CellTiter-Glo, 60 h; at 10 µM; stronger effect = lower value
[13] = viability of PTEN-null HCT116 cells – cell-based, HCT116 clonal line, CellTiter-Glo, pilot screen (AID 824;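 active = viability at or below 27.92% in each of two runs, the all-compound median minus 4 SD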;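 also: 0% = 20 µM Hyamine control and 100% = vehicle cell control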); details: HCT116 PTEN-deleted viability, 60 h, at 10 µM, stronger effect = lower value
[14] = RAM pathway blockade in budding yeast – dse1pr::URA3 reporter, 5-FOA selection, pilot screen (AID 869;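 active = inhibition over a set limit, the all-compound mean plus 3 SD, in both replicate runs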;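 also: 0% = DMSO wells with no growth and 100% = 10 µM 1-NA-PP1 with full growth; RAM network block rescues cells from 5-FOA so hits raise OD615 growth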); details: S. cerevisiae dse1pr::URA3 5-FOA growth, OD615, 2 d; at 10 µM; stronger effect = higher value; strain carries analog-sensitive mutant Cbk1 kinase
[15] = RAM signaling pathway blockade in yeast – S. cerevisiae, Pdr1DBD-CYC8 efflux-inhibited sensitized strain, primary screen (AID 1298;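 active = RAM network inhibition above 8.4% in each of two replicates, 3 SD over the compound average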;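 also: 0% = DMSO untreated cells without growth and 100% = 10 µM 1-NA-PP1 full growth; higher means more yeast growth rescued from 5-FOA killing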); details: S. cerevisiae cbk1-as DSE1-URA3 strain, 5-FOA growth OD615, 2 d; at 50 µM; stronger effect = higher value
[16] = H69AR cells + 2 uM doxorubicin, measured here: viability with 2 uM doxorubicin, stronger effect = lower value
[17] = H69AR cells, compound alone cytotoxicity

Sequence of Receptor tyrosine-protein kinase erbB-2 (Homo sapiens) (P04626 whole entry, looked up): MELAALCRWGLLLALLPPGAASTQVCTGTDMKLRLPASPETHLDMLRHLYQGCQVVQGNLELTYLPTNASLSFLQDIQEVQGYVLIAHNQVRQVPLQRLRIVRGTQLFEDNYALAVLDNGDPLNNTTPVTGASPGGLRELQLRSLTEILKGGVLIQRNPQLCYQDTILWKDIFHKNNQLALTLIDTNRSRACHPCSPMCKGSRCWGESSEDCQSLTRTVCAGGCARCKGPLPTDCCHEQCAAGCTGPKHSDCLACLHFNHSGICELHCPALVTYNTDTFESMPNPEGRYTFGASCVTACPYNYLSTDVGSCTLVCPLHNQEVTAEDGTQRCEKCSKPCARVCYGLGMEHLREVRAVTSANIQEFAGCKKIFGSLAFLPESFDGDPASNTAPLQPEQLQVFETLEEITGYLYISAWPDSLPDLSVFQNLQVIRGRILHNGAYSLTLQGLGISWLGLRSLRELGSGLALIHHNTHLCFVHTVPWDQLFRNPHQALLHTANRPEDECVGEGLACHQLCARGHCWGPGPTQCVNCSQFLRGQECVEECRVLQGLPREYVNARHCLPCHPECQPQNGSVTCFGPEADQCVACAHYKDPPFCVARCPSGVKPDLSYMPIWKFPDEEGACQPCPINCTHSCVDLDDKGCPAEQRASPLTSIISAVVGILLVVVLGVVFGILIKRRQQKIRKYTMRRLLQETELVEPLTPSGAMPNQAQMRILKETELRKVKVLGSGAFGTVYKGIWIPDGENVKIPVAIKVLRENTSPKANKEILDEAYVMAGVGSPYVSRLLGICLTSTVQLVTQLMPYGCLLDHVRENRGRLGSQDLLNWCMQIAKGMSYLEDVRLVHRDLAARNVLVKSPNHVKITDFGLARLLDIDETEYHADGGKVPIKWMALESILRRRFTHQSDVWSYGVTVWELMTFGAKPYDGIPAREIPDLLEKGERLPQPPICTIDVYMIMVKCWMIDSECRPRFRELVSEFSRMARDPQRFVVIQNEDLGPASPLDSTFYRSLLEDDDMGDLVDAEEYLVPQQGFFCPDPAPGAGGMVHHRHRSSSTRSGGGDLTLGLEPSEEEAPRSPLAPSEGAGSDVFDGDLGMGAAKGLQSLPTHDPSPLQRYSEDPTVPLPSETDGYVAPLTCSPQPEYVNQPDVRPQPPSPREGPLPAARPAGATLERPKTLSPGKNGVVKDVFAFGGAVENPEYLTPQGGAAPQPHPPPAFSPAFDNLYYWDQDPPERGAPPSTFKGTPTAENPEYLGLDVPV

O=C(COc1ccc2ccccc2c1)N1CCCC1
81.4%: viability [6, 16]
90%: viability [6, 17]
inactive: Her2 level [2] 88.5% | viability [3] 101% | viability [4] 85.3% | viability [5] 90% | differential viability (reversal) ([6]; H69AR cells + 2 uM doxorubicin) 8.64% | inhibition [7] 0.38% | inhibition [8] -6% | growth inhibition [9] -2.41% | growth inhibition [10] -2.41% | viability increase [11] -0.13% | viability [12] 96.2% | viability [13] 101% | inhibition [14] 0.745% | RAM network inhibition [15] 6.48%
101%: viability [1]

C/C=C/Cn1c(SCCCc2ccccc2)nc2c1c(=O)[nH]c(=O)n2C
68.8%: viability [6, 16]
69.6%: viability [6, 17]
89.5%: viability [1]
inactive: Her2 level [2] 72% | viability [3] 89.5% | viability [4] 61.2% | viability [5] 69.6% | differential viability (reversal) ([6]; H69AR cells + 2 uM doxorubicin) 0.835% | inhibition [7] 1.07% | inhibition [8] 3.61% | growth inhibition [9] -15.3% | growth inhibition [10] 1.29% | viability increase [11] -3.52% | viability [12] 66.8% | viability [13] 52.6% | inhibition [14] 1.32% | RAM network inhibition [15] 9.17%

CCN1CCN(C(=O)Cn2ncc3ccsc3c2=O)CC1
inactive: Her2 level [2] 110% | viability [3] 101% | viability [4] 89.8% | viability [5] 97% | differential viability (reversal) ([6]; H69AR cells + 2 uM doxorubicin) 4.04% | inhibition [7] -3.73% | inhibition [8] 0.5% | growth inhibition [9] -0.535% | growth inhibition [10] 2.34% | viability increase [11] 1.63% | viability [12] 105% | viability [13] 101% | inhibition [14] 1.72% | RAM network inhibition [15] 0.51%
97%: viability [6, 17]
101%: viability [1]
93%: viability [6, 16]

CN1CCN(C(=O)C2CCN(S(=O)(=O)c3ccc4c(c3)oc(=O)n4C)CC2)CC1
92.4%: viability [6, 16]
inactive: Her2 level [2] 104% | viability [3] 89% | viability [4] 94.4% | viability [5] 107% | differential viability (reversal) ([6]; H69AR cells + 2 uM doxorubicin) 14.3% | inhibition [7] -2.95% | inhibition [8] 9.5% | growth inhibition [9] -6.74% | growth inhibition [10] -5.41% | viability increase [11] 1.79% | viability [12] 102% | viability [13] 102% | inhibition [14] 2.46% | RAM network inhibition [15] 3.79%
89%: viability [1]
107%: viability [6, 17]

CCCCS(=O)(=O)NC1=NCN(CCOC(=O)c2ccccc2)CN1
102%: viability [6, 17]
inactive: Her2 level [2] 84.5% | viability [3] 95.5% | viability [4] 104% | viability [5] 102% | differential viability (reversal) ([6]; H69AR cells + 2 uM doxorubicin) 14.3% | inhibition [7] -3.6% | inhibition [8] 2.58% | growth inhibition [9] -8.81% | growth inhibition [10] -6.13% | viability increase [11] -2.67% | viability [12] 91.8% | viability [13] 93.2% | inhibition [14] 0.005% | RAM network inhibition [15] 0.98%
87.6%: viability [6, 16]
95.5%: viability [1]

COC(=O)C1(C#N)C(c2ccccc2)C1(C(=O)OC)C(=O)OC (stereo not given)
inactive: Her2 level [2] 90% | viability [3] 117% | viability [4] 105% | viability [5] 102% | differential viability (reversal) ([6]; H69AR cells + 2 uM doxorubicin) 11.3% | inhibition [7] -3.47% | inhibition [8] 0.65% | growth inhibition [9] -6.71% | growth inhibition [10] -6.54% | viability increase [11] -1.92% | viability [12] 77.4% | viability [13] 97.7% | inhibition [14] 1.43% | RAM network inhibition [15] 2.51%
102%: viability [6, 17]
90.8%: viability [6, 16]
117%: viability [1]

COc1ccc(N2C(=O)CCC(C(=O)N3CCCCC3)C2c2ccc(OC)c(OC)c2)cc1 (stereo not given)
93.2%: viability [6, 16]
inactive: Her2 level [2] 90.5% | viability [3] 100% | viability [4] 92.3% | viability [5] 95.4% | differential viability (reversal) ([6]; H69AR cells + 2 uM doxorubicin) 2.14% | inhibition [7] -6.67% | inhibition [8] -1.11% | growth inhibition [9] -0.77% | growth inhibition [10] -8.71% | viability increase [11] 0.42% | viability [12] 105% | viability [13] 98.2% | inhibition [14] 0.405% | RAM network inhibition [15] 2.24%
95.4%: viability [6, 17]
100%: viability [1]

Cc1cc(C)n(-c2cc(N3CCOCC3)ncn2)n1
101%: viability [1]
inactive: Her2 level [2] 90.5% | viability [3] 101% | viability [4] 93.2% | viability [5] 91.7% | differential viability (reversal) ([6]; H69AR cells + 2 uM doxorubicin) 2.58% | inhibition [7] -3.47% | inhibition [8] 3.67% | growth inhibition [9] -3.3% | growth inhibition [10] 12.9% | viability increase [11] -1.2% | viability [12] 93% | viability [13] 93.1% | inhibition [14] 0.035% | RAM network inhibition [15] 2.04%
89.1%: viability [6, 16]
91.7%: viability [6, 17]

COc1ccc(NC(=O)CN(c2ccc(C(C)C)cc2)S(=O)(=O)c2c(C)noc2C)cc1OC
84.9%: viability [6, 17]
90.5%: viability [1]
91.3%: viability [6, 16]
inactive: Her2 level [2] 99% | viability [3] 90.5% | viability [4] 58.7% | viability [5] 84.9% | differential viability (reversal) ([6]; H69AR cells + 2 uM doxorubicin) -6.37% | inhibition [7] 1.41% | inhibition [8] -2.17% | growth inhibition [9] -14.5% | growth inhibition [10] -5.8% | viability increase [11] -3.99% | viability [12] 94.5% | viability [13] 90.8% | inhibition [14] 3.67% | RAM network inhibition [15] 3.37%

Cn1cc(Cl)c(C(=O)NC2CCCC2)n1
105%: viability [6, 17]
83.5%: viability [1]
91.3%: viability [6, 16]
inactive: Her2 level [2] 118% | viability [3] 83.5% | viability [4] 108% | viability [5] 105% | differential viability (reversal) ([6]; H69AR cells + 2 uM doxorubicin) 14.1% | inhibition [7] -5.07% | inhibition [8] 5.5% | growth inhibition [9] -12.3% | growth inhibition [10] -8.69% | viability increase [11] -0.89% | viability [12] 104% | viability [13] 103% | inhibition [14] 1.5% | RAM network inhibition [15] 2.86%
